According to PubChem BioAssay (NCATS):
Values joined by “and” are separate entries in the source; they are usually repeats but may differ in a detail not shown here. Equal entries are not always repeated. Results filed as inconclusive are left out. Entries that show only a call come without a potency. Values without a mark were called inactive. Active and inactive are the calls of the source. Calls come from the whole dose curve; as a rule, active = well fitted inhibition curve with a large enough effect; inconclusive = small, poorly fitted or top-dose-only effect; inactive = flat fitted curve, though single readings scatter. Positions of bridges follow the written chain, without caps; N, C: chain ends. Non-standard residues stand in square brackets, D forms with d. Residues, ends and D or L forms follow the SMILES beside them. ξ: configuration not given here. *: point of attachment. Octanoyl(6-Me) = CCC(C)CCCCC(=O)*; ξThr(3R) = C[C@@H](O)C(N)C(=O)O; dDab = NCC[C@@H](N)C(=O)O; Dab = NCC[C@H](N)C(=O)O

Legend:
CRL-7250 = normal cell line; test: Cytotoxic Profiling of Annotated Libraries Using Quantitative High-Throughput Screening (AID 1296008); conditions: Five cell lines viability, CellTiter-Glo ATP luminescence, 48-72 h; max response: stronger effect = lower value; note: potency is the fitted concentration of half-maximal effect
Summary of the method: (§1)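 Compounds were pin-transferred onto cells and incubated 48 or 72 hr at 37 degree Celsius, 95% humidity. CellTiter-Glo was added, plates sat 10 min at room temperature, then ATP-coupled luminescence was imaged as the viability read-out.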

HEK293 = test: as above; conditions: Five cell lines viability, CellTiter-Glo ATP luminescence, 48-72 h; max response: stronger effect = lower value
Summary of the method: as §1

HaCat [1] = test: as above; conditions: Five cell lines viability, CellTiter-Glo ATP luminescence, 48-72 h; max response: stronger effect = lower value
Summary of the method: as §1

KB-3-1 = test: as above; conditions: Five cell lines viability, CellTiter-Glo ATP luminescence, 48-72 h; max response: stronger effect = lower value
Summary of the method: as §1

NIH3T3 = test: as above; conditions: Five cell lines viability, CellTiter-Glo ATP luminescence, 48-72 h; max response: stronger effect = lower value
Summary of the method: as §1

HEK293T = test: qHTS assay to identify novel small-molecules to repurpose for Merkel cell carcinoma treatment (AID 1296009); conditions: MCC and control cell lines, CellTiter-Glo viability, 72 h; series mostly up to 44.8 µM
Summary of the method: (§2)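 qHTS format: cells treated with library compounds in DMSO across 8 (NPC) or 11 (MIPE) concentrations. Readout after 72 hr at 37 degree celsius was CellTiter-Glo luminescence.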

MCC-13 = test: as above; conditions: MCC and control cell lines, CellTiter-Glo viability, 72 h; series mostly up to 46 µM
Summary of the method: as §2

MCC-26 = test: as above; conditions: MCC and control cell lines, CellTiter-Glo viability, 72 h; series mostly up to 46 µM
Summary of the method: as §2

HACAT [2] = test: as above; conditions: MCC and control cell lines, CellTiter-Glo viability, 72 h; at 44.8 µM (top of the series) unless noted
Summary of the method: as §2
Note: nearly all actives have a fitted effect of over 60% in size.

## O=C(O)CCCCCC(=O)NN=C1CCCC1
CRL-7250
  max response: 1.92%
HEK293
  outcome: inactive
HaCat [1]
  max response: 0.832%
KB-3-1
  max response: 3.36%
NIH3T3
  max response: 3.56%
HEK293T
  Potency: inactive
MCC-13
  Potency: inactive
MCC-26
  Potency: inactive

## CC1(C)[C@H](O[C@H]2O[C@H](C(=O)O)[C@@H](O)[C@H](O)[C@H]2O[C@@H]2O[C@H](C(=O)O)[C@@H](O)[C@H](O)[C@H]2O)CC[C@@]2(C)[C@H]1CC[C@]1(C)[C@H]2C(=O)C=C2[C@H]3C[C@@](C)(C(=O)O)CC[C@]3(C)CC[C@]21C
CRL-7250
  max response: -14.3%
HEK293
  max response: 0.699%
HaCat [1]
  outcome: inactive
KB-3-1
  outcome: inactive
NIH3T3
  outcome: inactive
HACAT [2]
  outcome: inactive
MCC-13
  Potency: inactive
MCC-26
  Potency: inactive

## Oc1cc2c(cc1O)C1c3ccc(O)c(O)c3OCC1(O)C2 (stereo not drawn)
CRL-7250
  max response: 1.81%
HEK293
  max response: 1.47%
HaCat [1]
  outcome: inactive
KB-3-1
  max response: 7.88%
NIH3T3
  outcome: inactive
HACAT [2]
  outcome: inactive
MCC-13
  Potency: inactive
MCC-26
  Potency: inactive

## C=C1C[C@@]2(O)O[C@@]3(C[C@H]2C(C)C)[C@H](C)CC[C@H]13
CRL-7250
  max response: -11.2%
HEK293
  max response: 0.867%
HaCat [1]
  outcome: inactive
KB-3-1
  outcome: inactive
NIH3T3
  max response: 2.78%
HACAT [2]
  outcome: inactive
MCC-13
  Potency: inactive
MCC-26
  Potency: inactive

## O=C(NNC(=O)c1ccc(CNS(=O)(=O)c2ccc(F)c(Cl)c2)cc1)c1ccccc1
CRL-7250
  outcome: inactive
HEK293
  max response: 4.45%
HaCat [1]
  outcome: inactive
KB-3-1
  max response: 0.725%
NIH3T3
  outcome: inactive
HACAT [2]
  outcome: inactive
MCC-13
  Potency: inactive
MCC-26
  Potency: inactive

## C=C(C)[C@@H]1CC[C@]2(C(=O)O)CC[C@]3(C)[C@H](CC[C@@H]4[C@@]5(C)CC[C@H](O)C(C)(C)[C@@H]5CC[C@]43C)[C@@H]12
CRL-7250
  max response: -12.6%
HEK293
  max response: -13.5%
HaCat [1]
  max response: 1.59%
KB-3-1
  max response: -12.2%
NIH3T3
  max response: 0.0342%
MCC-13
  Potency: inactive

## CC(C)(C)[C@H](NC(=O)c1ccc(N)c(Cl)c1)C(=O)N1CCC[C@@H]1C(=O)N[C@H](C#N)CC(=O)O
CRL-7250
  outcome: inactive
HEK293
  max response: -9.49%
HaCat [1]
  outcome: inactive
KB-3-1
  max response: 5.36%
NIH3T3
  outcome: inactive
HACAT [2]
  outcome: inactive [at 4.96 µM]
MCC-13
  activity change, negative = cytotoxicity: 7.54% [at 4.84 µM]
MCC-26
  activity change, negative = cytotoxicity: -4.4% [at 4.84 µM]

## CCC(C)CCCCC(=O)N[C@@H](CCN)C(=O)NC(C(=O)N[C@H](CCN)C(=O)N[C@@H]1CCNC(=O)C([C@@H](C)O)NC(=O)[C@@H](CCN)NC(=O)[C@@H](CCN)NC(=O)[C@@H](CC(C)C)NC(=O)[C@H](Cc2ccccc2)NC(=O)[C@H](CCN)NC1=O)[C@@H](C)O (stereo partly drawn) ({Octanoyl(6-Me)}-[Dab][ξThr(3R)][dDab][dDab][Dab]F[dL][dDab][dDab][ξThr(3R)]; lactam 4-C)
CRL-7250
  outcome: inactive
HEK293
  outcome: inactive
HaCat [1]
  max response: 0.455%
KB-3-1
  max response: 0.786%
NIH3T3
  outcome: inactive
HEK293T
  Potency: inactive
MCC-13
  Potency: inactive
MCC-26
  Potency: inactive

## CC(=O)O[C@H]1C[C@@H]2CC[C@H]3[C@H]4C[C@H]([N+]5(C)CCCCC5)[C@@H](OC(C)=O)[C@@]4(C)CC[C@@H]3[C@@]2(C)C[C@H]1N1CCCCC1
CRL-7250
  max response: -4.19%
HEK293
  max response: 2.19%
HaCat [1]
  max response: -11.8%
KB-3-1
  max response: 2.79%
NIH3T3
  max response: 4.95%
MCC-13
  Potency: inactive
MCC-26
  Potency: inactive

## FC(F)c1nc2ccccc2n1-c1nc(N2CCOCC2)nc(N2CCOCC2)n1
CRL-7250
  Potency: 590 nM (active) and 1.16 µM (active)
HEK293
  Potency: 1460 nM (active)
HaCat [1]
  Potency: 3260 nM (active)
KB-3-1
  Potency: 2590 nM (active)
NIH3T3
  Potency: 662 nM (active) and 1.64 µM (active)
MCC-13
  Potency: inactive

## C[C@H](CCC(=O)O)[C@H]1CCC2C3C[C@H](O)[C@@H]4C[C@H](O)CC[C@]4(C)C3CC[C@@]21C (stereo partly drawn)
CRL-7250
  max response: 3.11%
HEK293
  max response: 4.87%
HaCat [1]
  max response: -16.1%
KB-3-1
  max response: 6.35%
NIH3T3
  outcome: inactive
MCC-13
  Potency: inactive
MCC-26
  Potency: inactive

## COc1cc(N2CCC(C(N)=O)CC2)ccc1Nc1nc(N)c(Cl)c(Nc2ccccc2S(=O)(=O)C(C)C)n1
CRL-7250
  outcome: inactive
HEK293
  Potency: 1480 nM (active)
HaCat [1]
  max response: -18.3%
KB-3-1
  max response: 2.09%
NIH3T3
  Potency: 3.72 µM (active)
MCC-13
  Potency: inactive
